Reference: the supplement of paper PMC6555819

test system: LXRb:RXRa (NR concentration 270 nM, RXRa partner concentration 90 nM); test: PBM binding z-score (relative to random genomic background probes); higher = stronger binding; sequences stand for … in GC…GCGATTGACAGCGTAGAATGAAGG
Method in brief: (§1)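 Custom Agilent 4×180K protein-binding microarrays carried double-stranded probes, each with a 34-nt variable region. These regions held direct-repeat seeds, single-nucleotide variants, half-site ablations and random human genomic background sequences. Ligand-free nuclear receptor dimers were incubated on the arrays for 1 h, antibodies against each partner (one per run) detected binding, and scanned fluorescence was regression-normalized. Binding z-scores take the random background probes as reference.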

Sequence | PBM binding z-score
CAAACTAGGACAAGAGGTCAAAGTCCGCTTCCCG | 4.83
GGAACAAGGGCAAAGTTGATAGCATCTGTCGACG | 0.612
ACTTACGGGTCAAAGAGGTTATAGCACGCGTATA | 4.61
CCGACTGGGGCATAAGGTTACCAGAAGCCAGCCC | 0.864
ACTATTAGTTGAGACGAGAGCAACCGATAGGTTG | -0.216
TCGAGTAGGTTAGTCAGGGCATTCAGCCAACATA | 0.121
TCGAGTAGGTGAGGGGCATTCAGAATGGCGTCGA | 1.21
ATATGTAGGTTAAGGTTCATTCAGGTTGGTTCGC | 3.2
AGAATGAGGTTATTCGTAGATCAGGGAAGAAAGT | 1.87
GCGACTGGGGCACAGCAGGTTACCATAAGGTTGG | -0.0951
GGAACGCGGGCATTCGAGTTGATAGCATGGCGAT | -1.04
CCTACTGGGCTACGAAAGGTCATTGATTCAGTGA | 4.66
ACTTACCGGTCAACGAGGTTATAGCACGCGTATA | 1.96
CTCGAAAGGTCGTGCTCAGGTGAGGATACCAAAC | 3.22
GCTATGAGTTGAAAGGGCAACCGAATGATTCTCG | 1.24
ATTTGTAGGTTAAGGGTCATTCAGGTTGGTTCGC | 4.97
TATTGTAGATCAAGCAGGTTAAGAAAGCCTGAGT | -0.0709
CGTCATAGTTCAACTAAGGTAACGTAAAGCACGC | 2.13
TGTCAAAGTTCAAAGGTAACCTAAGTATCCACAC | 5.02
CGTCCATGGTCAGAGAGGTCAGTGAATGCCGAGT | 1.84

Sequence | PBM binding z-score
ACTCGGAGGACAAAGGTCAGAGGTACGCCAGTGA | 3.26
CTCGAAAGGTCGGTTTAGGTGAGTATACGGATAA | 1.7
TAGCCTAGGTCATGGGGGCCAGTATAGTGTCGGC | 4.86
ATCTCTAGGTAAAAGTTCAGGGAATCCCGAGGAT | 1.12
CTCGAAAGGTCGTGCTCAGGTGTGTATACCAAAC | 3.62
ACTTACGGGTCGACGAGGTTATAGCACGCGTATA | 1.94
AGTCAAAGTTCTCTAGGTAACGTAAGATTCAGCT | 0.0719
AGAATGCGGTTATACGTAGATCAGGGAAGAAAGT | -0.408
AGAATGAGGTTCAGATCAGGGAAACAGAATACAT | 0.614
CCTACTGGGCCATCAGGTCACTGATATCAACGTT | 1.45
CGTCCAAGGTCAGCAGGTTAGTGAAAGCGACGTG | 2.36
CGTCCAAGGTGAATGCTAGGTCAGTGAAAGCATT | 0.617
TGAATGAGGTTATAAGATCAGGGTACGTTGCAAA | 1.44
TCTGCTAGCTCAACGATGGTCAGCTAATCTGCTA | -1
TCTTGTAGATCAAGCGGGTTAAGAAAGCCTGAGT | 0.225
ATATGTAGGTTATTGGGTCATTCAGTTTGCGCAT | 2.62
ATCTCTAGGTAACCAGTTCAGTGAAAGAGAGGAC | 0.706
TCTTGTAGACCAAGCAGGTTAAGAAAGCCTGAGT | -0.086
CCTACTGGGCCATTCAGAGCTCATTGATCATATG | -0.728
AGAATGAGGTTATTAAGATCAAGGAATTGCGGTC | 1.5

test system: LXRb homodimer (NR concentration 270 nM); test: as above
Method in brief: as §1

Sequence | PBM binding z-score
CAAACTAGGACAAGAGGTCAAAGTCCGCTTCCCG | 1.83
GGAACAAGGGCAAAGTTGATAGCATCTGTCGACG | -0.0187
ACTTACGGGTCAAAGAGGTTATAGCACGCGTATA | 0.72
CCGACTGGGGCATAAGGTTACCAGAAGCCAGCCC | -1.26
ACTATTAGTTGAGACGAGAGCAACCGATAGGTTG | 0.14
TCGAGTAGGTTAGTCAGGGCATTCAGCCAACATA | -0.771
TCGAGTAGGTGAGGGGCATTCAGAATGGCGTCGA | 0.881
ATATGTAGGTTAAGGTTCATTCAGGTTGGTTCGC | 0.826
AGAATGAGGTTATTCGTAGATCAGGGAAGAAAGT | -0.0255
GCGACTGGGGCACAGCAGGTTACCATAAGGTTGG | -1.1
GGAACGCGGGCATTCGAGTTGATAGCATGGCGAT | -1.3
CCTACTGGGCTACGAAAGGTCATTGATTCAGTGA | 0.251
ACTTACCGGTCAACGAGGTTATAGCACGCGTATA | 1.3
CTCGAAAGGTCGTGCTCAGGTGAGGATACCAAAC | -0.12
GCTATGAGTTGAAAGGGCAACCGAATGATTCTCG | -0.412
ATTTGTAGGTTAAGGGTCATTCAGGTTGGTTCGC | 2.76
TATTGTAGATCAAGCAGGTTAAGAAAGCCTGAGT | 0.0382
CGTCATAGTTCAACTAAGGTAACGTAAAGCACGC | 0.806
TGTCAAAGTTCAAAGGTAACCTAAGTATCCACAC | 2.06
CGTCCATGGTCAGAGAGGTCAGTGAATGCCGAGT | -0.375

Sequence | PBM binding z-score
ACTCGGAGGACAAAGGTCAGAGGTACGCCAGTGA | -0.137
CTCGAAAGGTCGGTTTAGGTGAGTATACGGATAA | 0.329
TAGCCTAGGTCATGGGGGCCAGTATAGTGTCGGC | 5.38
ATCTCTAGGTAAAAGTTCAGGGAATCCCGAGGAT | 1.04
CTCGAAAGGTCGTGCTCAGGTGTGTATACCAAAC | 0.401
ACTTACGGGTCGACGAGGTTATAGCACGCGTATA | 0.314
AGTCAAAGTTCTCTAGGTAACGTAAGATTCAGCT | -0.356
AGAATGCGGTTATACGTAGATCAGGGAAGAAAGT | -0.59
AGAATGAGGTTCAGATCAGGGAAACAGAATACAT | -0.379
CCTACTGGGCCATCAGGTCACTGATATCAACGTT | -0.523
CGTCCAAGGTCAGCAGGTTAGTGAAAGCGACGTG | -0.346
CGTCCAAGGTGAATGCTAGGTCAGTGAAAGCATT | -0.905
TGAATGAGGTTATAAGATCAGGGTACGTTGCAAA | 0.315
TCTGCTAGCTCAACGATGGTCAGCTAATCTGCTA | -1.03
TCTTGTAGATCAAGCGGGTTAAGAAAGCCTGAGT | -0.187
ATATGTAGGTTATTGGGTCATTCAGTTTGCGCAT | 1.34
ATCTCTAGGTAACCAGTTCAGTGAAAGAGAGGAC | 1
TCTTGTAGACCAAGCAGGTTAAGAAAGCCTGAGT | -0.534
CCTACTGGGCCATTCAGAGCTCATTGATCATATG | -0.785
AGAATGAGGTTATTAAGATCAAGGAATTGCGGTC | 0.176
